Hit rate of the full screen: of about 320,000 compounds, about 2,100 (0.66%) were called active. Not shown: some 53% with an inconclusive outcome. This is one part of a sample in which actives are shown more often than they occur. Calls follow the shape of the dose curve; as a rule, active = well fitted inhibition curve with a large enough effect in the signal ratio, with a control signal flat (not every such curve was filed as active); inconclusive = small, poorly fitted or top-dose-only effect, or effect the other way, or a change in a side signal; inactive = flat fitted curve, though single readings scatter; the % refers to the signal ratio.
Potency is read from the fitted curve at half-maximal effect.

The nature of this experiment: qHTS Assay for Lipid Storage Modulators in Drosophila S3 Cells.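 As to cell number change: cells counted by Cell Tracker Red CMTPX staining in the red channel.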 The note with it: BODIPY lipid droplet fluorescence, 18-24 h, cells fed with added oleic acid; cell number change: measured here: cell count max response; series mostly up to 46.1 µM. The method, boiled down: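 Laser-scanning cytometry quantifies lipid droplet accumulation (500–530 nm total intensity; droplet/cell object ratio) in oleic acid-fed (400 uM added) Drosophila S3 cells treated with a concentration series. 20 uM Triacsin C defined 100% inhibition.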
(In qHTS, concentration-response curves come from the screen itself.)
As for `Cc1ccc(N(Cc2ccccc2)C(=O)c2cccc(S(=O)(=O)N3CCN(C)CC3)c2)cc1`, the Potency entry is “inactive” and the cell number change was found to be -1.81%.
For `S=C1NCN(C2CCCCC2)CN1Cc1ccccc1`, in that order: “inactive” and 2.76%.
With `CC(O)/C=C/c1ccc2ccccc2n1` (stereo not drawn), the Potency entry is “inactive” and the cell number change came to -12.5%.
In the same order, the values of `Cc1cccc(C(=O)NNc2ncnc3c2cnn3C)c1` are “inactive” and 3.73%.
For `Cc1cccc(C)c1NC(=S)N(Cc1ccco1)C1CCN(C(C)C)CC1`, in that order: “inactive” and 1.59%.
For `COc1cc(C(c2c(C)[nH][nH]c2=O)c2c(C)[nH][nH]c2=O)ccc1OS(=O)(=O)c1ccccc1`, in that order: “inactive” and -3.94%.
Consider `COc1ccc(C2c3[nH]c4ccccc4c3CCN2Cc2cccn2-c2ncccn2)cc1C` (stereo not drawn), for which the Potency is 16.4 µM (active) and the cell number change is -1.91%.
For `CCCc1cc(=O)oc2c(C)c(OCC(=O)NCCN3CCOCC3)ccc12`, in that order: “inactive” and 19.4%.
For `COc1ccc(C2CC2/C(C)=N/OC(=O)c2cccs2)cc1` (stereo not drawn), the Potency entry was “inactive”.
On to `Cc1ccccc1NS(=O)(=O)c1ccc(C)c(C(=O)N2CCOCC2)c1`, for which the Potency entry is “inactive” and the cell number change was 1.29%.
Turning to `Cc1ccnc(NC(=O)CCC(=O)N(CC(=O)NCc2ccccc2)Cc2ccccc2)c1`, the Potency result is “inactive” and the cell number change was 14.2%.
`CCSc1ccc(-c2ccco2)nn1`: the Potency result was “inactive” and the cell number change is 13.6%.
For `CCC/C(C)=N/NC(=O)c1ccccc1O`, in that order: “inactive” and 9.25%.
For `CCCn1c(N)c(C(=O)CN(C)CC(=O)Nc2ccccc2C(F)(F)F)c(=O)[nH]c1=O`, in that order: 7.31 µM (active) and -17.2%.
Regarding `O=C(Nc1cccc(S(=O)(=O)N2CCCC2)c1)c1cccc(S(=O)(=O)N2CCOCC2)c1`, the Potency was 1.84 µM (active) and the cell number change is -9.73%.
As for `Cc1ccc(-n2c(N)cc(=O)nc2SCC(=O)NC2CCCCC2)cc1C`, the Potency result was “inactive” and the cell number change amounted to -3.12%.
Turning to `COC(=O)c1cn(NC(=O)c2ccncc2)c(=O)c2ccccc12`, the Potency result is “inactive” and the cell number change was -18.7%.
For `Cc1ccc(NC(=O)C2CCN(S(C)(=O)=O)CC2)cc1C`, the Potency is 6.51 µM (active).
`Cc1c(C)c(C)c(S(=O)(=O)NCCC(=O)N2CCN(Cc3ccc(C#N)cc3)CC2)c(C)c1C`: the Potency result is “inactive” and the cell number change worked out at 10.7%.
For `Nc1c(-c2ccc(Cl)cc2)cnn1-c1cccc(C(F)(F)F)c1`, in that order: “inactive” and 10.7%.
`CC(C)c1ccc(C(O)P(=O)(OCc2ccccc2)c2ccc(N(C)C)cc2)cc1` (stereo not drawn): the Potency result was “inactive” and the cell number change was 1.68%.
In the same order, the values of `O=C(CN1CCN(C(=O)CNC(=O)c2ccc3c(c2)OCO3)CC1)Nc1ccccc1Cl` are “inactive” and 2.76%.
In the same order, the values of `C=CCSc1nsc(NC(=O)Nc2ccc(F)cc2)n1` are 5.17 µM (active) and -16.2%.
In the same order, the values of `Cc1ccc(NC(=O)CN(C)S(=O)(=O)c2ccc3c(c2)n(C)c(=O)c(=O)n3C)c(C)c1` are “inactive” and 25.1%.
`CCS(=O)(=O)N1Cc2ccccc2CC1C(=O)NC(C)C12CC3CC(CC(C3)C1)C2` (stereo not drawn): the Potency is 23.1 µM (active) and the cell number change was -29.2%.
For `Cn1ncc2c(Nc3cccc([N+](=O)[O-])c3)ncnc21`, in that order: “inactive” and -17%.
For `Cc1oc(/C=N/NC(=O)CN(c2ccccc2Br)S(C)(=O)=O)cc1Br`, in that order: “inactive” and 0.768%.
In the same order, the values of `COc1ccc(NC(C)=O)cc1S(=O)(=O)NC(Cc1ccccc1)C(=O)NCc1ccccc1C` (stereo not drawn) are 1.84 µM (active) and -19.4%.
In the case of `COc1ccc(C(c2c(NC(=O)c3ccco3)sc(C)c2C)N2CCOCC2)cc1` (stereo not drawn), the Potency entry was “inactive”.
In the case of `COc1ccc(S(=O)(=O)NCC(=O)NCc2cc(=O)n(C)c(=O)n2C)cc1C`, the Potency result was “inactive” and the cell number change came out at 10.1%.
In the same order, the values of `CS(=O)(=O)NCCCCNc1ccc(C(F)(F)F)cc1[N+](=O)[O-]` are “inactive” and 4.42%.
With `CCN(CC)S(=O)(=O)c1ccc(F)cc1`, the Potency result was “inactive” and the cell number change is 12.5%.
For `Cc1ccc(C(=O)N2CCN=C2SCc2ccc([N+](=O)[O-])cc2)cc1`, in that order: “inactive” and 4.98%.
In the same order, the values of `COc1ccc(CCNC(=O)C2CCN(C(=O)c3ccc(Br)cc3)CC2)cc1` are 5.8 µM (active) and -9.49%.
For `CCOC(=O)CNC(=O)N1CCCC(C(=O)c2cc(C)c(OC)c(C)c2)C1` (stereo not drawn), in that order: “inactive” and 16.3%.
Consider `CCc1cc2c(-c3ccccc3)cc(=O)oc2cc1OCC(C)=O`, for which the Potency was 0.651 µM (active) and the cell number change is -1.82%.
In the same order, the values of `CCOC(=O)c1ccccc1NC(=O)C1CCCO1` (stereo not drawn) are “inactive” and 2.7%.
For `CCC(C(=O)OCC(=O)N1C(C)CCCC1C)c1ccccc1` (stereo not drawn), in that order: “inactive” and -35.7%.
Consider `CCOC(=O)C1CCCN(CCC(C)c2ccccc2)C1` (stereo not drawn), for which the Potency entry was “inactive” and the cell number change was 2.31%.
Regarding `COc1ccc(C(c2nnnn2C(C)C)N2CCN(C(=O)c3ccco3)CC2)cc1` (stereo not drawn), the Potency is 0.0259 µM (active) and the cell number change was 10.1%.
In the same order, the values of `COC(C#CCCN(C)C)(c1ccccc1)c1ccccc1` are “inactive” and -1.59%.
In the same order, the values of `O=C(COC(=O)CC12CC3CC(CC(Br)(C3)C1)C2)NC(=O)NCc1ccco1` are “inactive” and -9.1%.
Regarding `O=C(c1ccc(=O)[nH]c1)N1CCN(S(=O)(=O)c2ccc3ccccc3c2)CC1`, the Potency entry is “inactive” and the cell number change worked out at -9.74%.
On to `CCOc1cc(/C=C2\COc3ccccc3C2=O)cc(Br)c1OCC(=O)N(C)C`, for which the Potency entry is “inactive” and the cell number change is 21.8%.
Regarding `CCOc1cc(C(c2c(C)[nH][nH]c2=O)c2c(C)[nH][nH]c2=O)ccc1OS(=O)(=O)c1ccccc1`, the Potency is 29.1 µM (active) and the cell number change came to -2.58%.
For `Cc1cc(C)cc(NC(=O)N2CCC(NC(=O)c3ccccc3C)CC2)c1`, in that order: “inactive” and 4.64%.
For `CCCN(CCC(=O)Nc1ccccc1F)CC1CC1`, in that order: “inactive” and 22.5%.
For `COc1cc2c(cc1OC)C(c1ccc([N+](=O)[O-])cc1)NC(=O)C2` (stereo not drawn), in that order: 6.51 µM (active) and -4.67%.
As to `Cc1ccc(C)c(N2CCN(C(=O)Nc3ccc4c(c3)N(C)C(=O)CS4)CC2)c1`, the Potency result was “inactive” and the cell number change was determined as -6.47%.
For `O=C(O)c1ccc(-c2nnc(-c3ccccc3)o2)cc1`, in that order: “inactive” and 25.5%.
In the same order, the values of `CCCN(c1ccccc1F)S(=O)(=O)c1cc(-c2cc(C)no2)ccc1OC` are 4.61 µM (active) and -29.5%.
On to `Cn1nc(-c2ccccc2)c(CO)c1Oc1cccc(C(F)(F)F)c1`, for which the Potency result was “inactive” and the cell number change amounted to 9.06%.
In the same order, the values of `Cc1ccc(N2CCN(S(=O)(=O)c3cccs3)CC2C)cc1` (stereo not drawn) are 3.66 µM (active) and -24.3%.
In the same order, the values of `O=C(O)c1ccccc1-c1ccccc1C(=O)Nc1cccc(-c2nc3ccccc3o2)c1` are “inactive” and 14.5%.
On to `O=C(Nc1ccc(Cl)c(Cl)c1)OCCNC(=O)c1ccncc1`, for which the Potency result is “inactive” and the cell number change is 19.3%.
Regarding `CCc1ccc(/C=N\n2cnnc2)cc1`, the Potency entry was “inactive” and the cell number change is 2.5%.
In the same order, the values of `Cc1cc(C)c(OCCCCN(C)Cc2ccccc2)c(C)c1` are 7.31 µM (active) and -22%.
Consider `C=CCN(C(=O)c1csnn1)C(C(=O)NC1CCCC1)c1ccc(Cl)cc1` (stereo not drawn), for which the Potency entry is “inactive” and the cell number change is -41%.
In the same order, the values of `COc1ccc(/C=N/n2cnc3c(sc(=S)n3-c3ccccc3)c2=O)cc1` are “inactive” and 19.1%.
For `COc1ccc(/C=C2\SC(=S)N(CCCC(=O)N3CCCCC3CCO)C2=O)cc1` (stereo not drawn), in that order: “inactive” and -3.77%.
In the same order, the values of `O=C(Nc1ccccc1NC(=O)c1ccco1)c1ccccc1` are 1.46 µM (active) and -10%.
In the case of `O=C(CN1CC(=O)Nc2ccccc21)NCCc1ccc(Cl)cc1Cl`, the Potency result was “inactive” and the cell number change was -5.87%.
In the same order, the values of `Cc1ccc(S(=O)(=O)N2CCC(C(=O)NCc3ccncc3)CC2)cc1` are 18.4 µM (active) and 12.7%.
In the same order, the values of `CCCNC(=O)CC(NS(=O)(=O)c1ccc(Cl)cc1)c1ccco1` (stereo not drawn) are “inactive” and 17.5%.
For `O=C(Nc1ccccc1)C1C(c2ccccc2)C1(Cl)Cl` (stereo not drawn), in that order: “inactive” and -2.33%.
`O=C(CCCc1nc2ccccc2s1)N1CCN(c2ccccc2F)CC1`: the Potency result was “inactive” and the cell number change worked out at 22.1%.
In the same order, the values of `COc1ccc(CCNS(=O)(=O)c2c(C)[nH]c(C)c2C(=O)N2CCCCC2)cc1OC` are “inactive” and -25.1%.
Regarding `CCN(CC)C(=O)CSc1nc(N)c(C#N)c(-c2cccs2)c1C#N`, the Potency entry is “inactive” and the cell number change is -4.19%.
Turning to `Cc1cc(C)nc(NS(=O)(=O)c2ccc(NC(=O)Nc3ccccc3F)cc2)n1`, the Potency result was “inactive” and the cell number change was found to be -10.1%.
For `CCOC(=O)N1CCN(C(=O)CN(c2ccccc2OC)S(=O)(=O)c2ccc(C)cc2)CC1`, the Potency result was “inactive”.
As to `Cc1ccc(S(=O)(=O)Nc2nc3ccccc3nc2NCc2ccc3c(c2)OCO3)cc1C`, the Potency entry is “inactive” and the cell number change is -0.718%.
For `COc1ccc(C(C(=O)NCC2CCCO2)N(Cc2cccs2)C(=O)c2snc(C(N)=O)c2N)cc1OC` (stereo not drawn), in that order: “inactive” and 25.6%.
For `O=C(Cc1csc(NC(=O)Nc2ccc(Cl)cc2)n1)NC1CCCC1`, the outcome is “inactive [at 0.0737 µM]”.
For `CC(=O)NCCC(=O)Nc1nc(-c2ccccc2Cl)cs1`, the Potency entry was “inactive”.
On to `O=C1NCCCC1C(=O)NCCN1C(=O)CCC1=O` (stereo not drawn), for which the Potency entry is “inactive” and the cell number change was -2.23%.
In the same order, the values of `CC1=C(C(=O)OCC2CCCO2)C(c2cccc(O)c2)NC(=O)N1` (stereo not drawn) are “inactive” and -24.8%.
For `COc1ccc(CNC(=O)c2ccc(Cl)c(S(=O)(=O)N3CCOCC3)c2)cc1OC`, in that order: 1.64 µM (active) and -21%.
In the same order, the values of `CCOc1cc(/C=C/c2cccc[n+]2C)ccc1OCC(=O)Nc1ccc(C)cc1` are “inactive” and 2.56%.
On to `O=C(NCCO)C(=O)NCC1OCCCN1S(=O)(=O)c1cc(F)ccc1F` (stereo not drawn), for which the Potency entry was “inactive” and the cell number change was 0.587%.
For `COc1ccc(C(=O)Oc2cc(/C=N/NS(=O)(=O)c3ccccc3)ccc2OC)cc1`, in that order: “inactive” and -2.45%.
For `CC(C(=O)Nc1cc(C(F)(F)F)ccc1N1CCOCC1)N1C(=O)C2CC=CCC2C1=O` (stereo not drawn), in that order: 1.46 µM (active) and -1.98%.
As for `CCCCn1c(SCC(=O)NCc2ccco2)nc2c1c(=O)n(C)c(=O)n2C`, the Potency entry was “inactive” and the cell number change was -2.87%.
For `N#Cc1ccc(C[C@@H](NS(=O)(=O)c2ccc(C(=O)O)cc2)C(=O)O)cc1`, in that order: “inactive” and 17.7%.
As to `CCOC(=O)N1CCN(C(=O)CSc2nc(=O)n3cc(C)ccc3n2)CC1`, the Potency entry is “inactive”.
As for `Cc1cc(C)cc(Oc2ccc(C(F)(F)F)cc2C#N)c1`, the Potency entry was “inactive”.
Turning to `COc1cc(C(C(=O)NC(C)(C)C)N(C(=O)CNC(=O)c2cccs2)c2ccc(C(C)C)cc2)cc(OC)c1OC` (stereo not drawn), the Potency entry was “inactive” and the cell number change was 12.2%.
In the same order, the values of `CC(C)c1ccc(/C=C2\SC(=S)N(CCC(=O)N3CCCCC3CCO)C2=O)cc1` (stereo not drawn) are “inactive” and -22.4%.
Regarding `COc1ccc(C(=O)OC(C(=O)c2ccccc2)c2ccccc2)cc1` (stereo not drawn), the Potency result is “inactive” and the cell number change is -12.3%.
For `COc1cc(S(=O)(=O)NCc2ccccc2)ccc1Br`, in that order: “inactive” and 5.28%.
Take `CCN(CC)S(=O)(=O)c1cc(OC)c(Cl)cc1OC`: the Potency entry is “inactive” and the cell number change came out at 14.5%.
With `CCOC(=O)CC1=NS(=O)(=O)c2ccccc2N1`, the Potency result was “inactive” and the cell number change amounted to 8.13%.
For `COC(=O)CCN(C(=O)c1cccc(OC(C)=O)c1)c1ccccn1`, in that order: 25.9 µM (active) and -22.7%.
For `O=C(O)c1ccc(N/N=C2/CCCc3ccccc32)cc1`, the Potency result is “inactive” and the cell number change came to 24.2%.
For `COC(=O)CN1C(=S)N(C)C(=O)/C1=C/c1cccs1`, the Potency result was “inactive”.
On the same count and under the same terms, with `Cc1ccccc1CN1CCNC1=O` the entry was “inactive”.
As to `CN(CCNC(=O)c1cn(C)c2ccc(S(=O)(=O)N3CCCC3)cc2c1=O)CCc1ccccc1`, the Potency result is “inactive”.
`CCc1ccccc1NC(=O)CN(c1ccc(OC)cc1OC)S(=O)(=O)c1ccccc1`: the Potency was 2.91 µM (active) and the cell number change is -14.4%.

The values above are taken from PubChem BioAssay AID2685 (National Center for Advancing Translational Sciences (NCATS), 2010).
